In the supplement of paper PMC12808144 one finds cell viability data, which are given here for 36 molecules.

Unmarked numbers belong to inactive results.

The test has as its system Mel-DCC-11. As to the kind of experiment: cell viability relative to DMSO control (fraction of DMSO control); higher = less cytotoxic, active = 0.5 or less. The conditions noted are these: 1 µM; 120 h. The essentials:
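Three cell types were screened against 315 approved anti-cancer drugs from TargetMol, acoustically pre-spotted in 384-well plates at 1 µM in duplicate over 120 h: NHEM-hTERT immortalized melanocytes (2500/well), patient-derived Mel-DCC-11 and its resistant subline Mel-DCC-11-R (both 1500/well), all in 40 µl per well. The subline was tested alone and with 8 µM of its selecting drug. Viability, measured by luminescence, was normalised to vehicle controls and averaged across duplicates, with ATPlite 1step as the readout.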
For the molecule `CS(=O)(=O)OCCCCOS(C)(=O)=O` [Busulfan], the cell viability is 1.13.

Take `C=C1CC[C@@H]2[C@](C)(CO)[C@H](O)CC[C@@]2(C)[C@@H]1C/C=C1/C(=O)OC[C@H]1O` [Andrographolide]: the cell viability is 1.07.

For the molecule `N#CC1(c2ccc(NC(=O)c3cccnc3NCc3ccncc3)cc2)CCCC1` [Apatinib], the cell viability was 1.03.

Turning to `CN(CCOc1ccc(CC2SC(=O)NC2=O)cc1)c1ccccn1.O=C(O)/C=C\C(=O)O` (stereo unspecified) [Rosiglitazone maleate], the cell viability is 1.17.

Regarding `COc1ccc(C(Cl)=C(c2ccc(OC)cc2)c2ccc(OC)cc2)cc1` [Chlorotrianisene], the cell viability is 0.717.

On to `O=C(/C=C/c1ccc(O)cc1)c1ccc(O)cc1O` [Isoliquiritigenin], for which the cell viability is 1.03.

As for `CCCCCCCCCCCCCCCCOP(=O)([O-])OCC[N+](C)(C)C` [Miltefosine], the cell viability is 1.01.

Turning to `COc1cc2c(N3CCN(C(=O)Nc4ccc(OC(C)C)cc4)CC3)ncnc2cc1OCCCN1CCCCC1` [Tandutinib], the cell viability is 1.21.

With `CCc1cn([C@H]2C[C@H](O)[C@@H](CO)O2)c(=O)[nH]c1=O` [Edoxudine], the cell viability is 0.621.

In the case of `COC(=O)C[C@](O)(CCCC(C)(C)O)C(=O)O[C@@H]1C(OC)=CC23CCCN2CCc2cc4c(cc2[C@H]13)OCO4` (stereo partly specified) [Homoharringtonine], the cell viability is 0.0644 (active).

Regarding `CC[C@]1(O)C[C@@H]2C[N@@](CCc3c([nH]c4ccccc34)[C@@](C(=O)OC)(c3cc4c(cc3OC)N(C)[C@H]3[C@@](O)(C(=O)OC)[C@H](OC(C)=O)[C@]5(CC)C=CCN6CC[C@]43[C@@H]65)C2)C1.O=S(=O)(O)O` [Vinblastine sulfate], the cell viability was 0.428 (active).

Take `CC=Cc1ccc(OC)cc1` (stereo in doubt) [cis-Anethol]: the cell viability was 1.19.

For `CCN(CC)CCNC(=O)c1c(C)[nH]c(/C=C2\C(=O)Nc3ccc(F)cc32)c1C.C[C@@H](CC(=O)O)C(=O)O` [Sunitinib Malate], the cell viability was 0.864.

Consider `COc1cc2nccc(Oc3ccc(NC(=O)Nc4cc(C)on4)c(Cl)c3)c2cc1OC` [Tivozanib], for which the cell viability is 1.13.

As for `C=CC(=O)N1CCC[C@@H](n2nc(-c3ccc(Oc4ccccc4)cc3)c3c(N)ncnc32)C1` [Ibrutinib], the cell viability was 0.492 (active).

As to `Cn1nnc(-c2ccc(-c3ccc(N4C[C@H](CO)OC4=O)cc3F)cn2)n1` [Torezolid], the cell viability is 2.

On to `CCc1cc2c(cc1N1CCC(N3CCOCC3)CC1)C(C)(C)c1[nH]c3cc(C#N)ccc3c1C2=O` [Alectinib], for which the cell viability was 1.2.

Take `Nc1nc(=O)c2c([nH]1)NCC(CNc1ccc(C(=O)N[C@@H](CCC(=O)[O-])C(=O)[O-])cc1)N2C=O.[Ca+2]` (stereo partly specified) [Calcium folinate]: the cell viability was 5.03.

`Cl.Cl.Cl.Cl.Cl.Cl.Cl.Cl.c1cc(CN2CCCNCCNCCCNCC2)ccc1CN1CCCNCCNCCCNCC1` [AMD 3100 octahydrochloride]: the cell viability was 1.17.

Regarding `CNC(=O)c1ccc(N2C(=S)N(c3ccc(C#N)c(C(F)(F)F)c3)C(=O)C2(C)C)cc1F` [Enzalutamide], the cell viability was 1.15.

On to `CC[C@@]1(O)C(=O)OCc2c1cc1n(c2=O)Cc2cc3c(CN(C)C)c(O)ccc3nc2-1.Cl` [Topotecan hydrochloride], for which the cell viability is 0.346 (active).

As to `CC[C@@H](CO)NCCN[C@@H](CC)CO.Cl.Cl` [Ethambutol dihydrochloride], the cell viability was 0.966.

As for `C=C(c1ccc(C(=O)O)cc1)c1cc2c(cc1C)C(C)(C)CCC2(C)C` [Bexarotene], the cell viability is 1.77.

On to `CC(O)(P(=O)([O-])O)P(=O)([O-])O.[Na+].[Na+]` [Sodium etidronate], for which the cell viability was 0.955.

As to `CNC(=O)c1cc(Oc2ccc(NC(=O)Nc3ccc(Cl)c(C(F)(F)F)c3)cc2)ccn1.Cc1ccc(S(=O)(=O)O)cc1` [Sorafenib tosylate], the cell viability is 1.35.

For `COc1cccc2c1C(=O)c1c(O)c3c(c(O)c1C2=O)C[C@@](O)(C(C)=O)C[C@@H]3O[C@H]1C[C@H](N)[C@H](O)[C@H](C)O1.Cl` [Daunorubicin hydrochloride], the cell viability was 0.0325 (active).

Take `COc1cc2nccc(Oc3ccc(NC(=O)NC4CC4)c(Cl)c3)c2cc1C(N)=O` [Lenvatinib]: the cell viability was 1.26.

On to `Oc1cc(O)cc(/C=C/c2ccc(O)c(O)c2)c1` [Piceatannol], for which the cell viability is 0.919.

`CS(=O)(=O)CCNCc1ccc(-c2ccc3ncnc(Nc4ccc(OCc5cccc(F)c5)c(Cl)c4)c3c2)o1.Cc1ccc(S(=O)(=O)O)cc1.Cc1ccc(S(=O)(=O)O)cc1` [Lapatinib Ditosylate]: the cell viability is 1.29.

In the case of `S=c1nc[nH]c2nc[nH]c12` [Mercaptopurine], the cell viability is 0.611.

On to `CN(N=O)C(=O)N[C@@H]1[C@@H](O)[C@H](O)[C@@H](CO)O[C@@H]1O` [Streptozocin], for which the cell viability was 1.17.

As to `S=P(N1CC1)(N1CC1)N1CC1` [Triethylenethiophosphoramide], the cell viability is 0.825.

Turning to `Nc1[nH]c(=O)ncc1F` [Fluorocytosine], the cell viability is 1.16.

As for `COc1cccc2c1C(=O)c1c(O)c3c(c(O)c1C2=O)C[C@@](O)(C(=O)CO)C[C@@H]3O[C@H]1C[C@H](N)[C@H](O)[C@H](C)O1.Cl` [Doxorubicin hydrochloride], the cell viability was 0.133 (active).

Take `O=C(CCBr)N1CCN(C(=O)CCBr)CC1` [Pipobroman]: the cell viability is 0.709.

On to `CC(C)NCC(O)COc1cccc2ccccc12.Cl` (stereo unspecified) [Propranolol hydrochloride], for which the cell viability was 1.12.
